Results: the supplement of paper PMC12669032
Values without a mark were called inactive.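 Rule for the calls: active = AUC reduced over 20% with Padj below 0.05 in at least 2 of 3 replicates; inactive = otherwise.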

Assays:
Assay in all cases: growth AUC relative to DMSO control (median of replicates) (fraction); higher = more growth (less inhibition), active = hit call of the paper
Settings in all cases: 20 µM; 24 h
[1] = tested on: Akkermansia muciniphila
In short: (§1)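 Starting at OD600 0.05, gut bacterial monocultures in mGAM were grown anaerobically at 37 °C with 20 µM compound (1% DMSO) under pierced gas-permeable seals. OD600 was read every hour for 24 h, and the lowest OD of each curve was set to 0. Area under the growth curve was normalised to the plate median of solvent-only wells, or to row and column medians on the industrial chemical plate, and the median of three biological replicates grown on separate days is given.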

[2] = tested on: Bacteroides caccae
In short: as §1

[3] = tested on: Bacteroides clarus
In short: as §1

[4] = tested on: Bacteroides dorei
In short: as §1

[5] = tested on: Bacteroides stercoris
In short: as §1

[6] = tested on: Bacteroides thetaiotaomicron
In short: as §1

[7] = tested on: Bacteroides uniformis
In short: as §1

[8] = tested on: Bifidobacterium longum subsp. longum
In short: as §1

[9] = tested on: Clostridium difficile
In short: as §1

[10] = tested on: Collinsella aerofaciens
In short: as §1

[11] = tested on: Coprococcus comes
In short: as §1

[12] = tested on: Escherichia coli ED1a
In short: as §1

[13] = tested on: Escherichia coli IAI1
In short: as §1

[14] = tested on: Eubacterium rectale
In short: as §1

[15] = tested on: Fusobacterium nucleatum subsp. animalis
In short: as §1

[16] = tested on: Lactobacillus gasseri
In short: as §1

[17] = tested on: Lactobacillus paracasei
In short: as §1

[18] = tested on: Odoribacter splanchnicus
In short: as §1

[19] = tested on: Parabacteroides distasonis
In short: as §1

[20] = tested on: Parabacteroides merdae
In short: as §1

SMILES | growth AUC [1] | growth AUC [2] | growth AUC [3] | growth AUC [4] | growth AUC [5] | growth AUC [6] | growth AUC [7] | growth AUC [8] | growth AUC [9] | growth AUC [10] | growth AUC [11] | growth AUC [12] | growth AUC [13] | growth AUC [14] | growth AUC [15] | growth AUC [16] | growth AUC [17] | growth AUC [18] | growth AUC [19] | growth AUC [20]
CC(C)(C)C(O)(CCc1ccc(Cl)cc1)Cn1cncn1 (stereo not given) | 0.856 | 0.965 | 1.01 | 1.03 | 1.1 | 0.98 | 0.959 | 0.956 | 1.06 | 1.06 | 1.02 | 1.01 | 0.991 | 0.879 | 1.05 | 1.04 | 0.968 | 0.973 | 0.903 | 0.962
CCOP(=O)(NC(C)C)Oc1ccc(S(C)=O)c(C)c1 (stereo not given) | 1.01 | 0.999 | 1.04 | 1.04 | 1.02 | 0.997 | 1.02 | 1.06 | 1.08 | 1 | 1.04 | 1.03 | 1.04 | 1.05 | 1.09 | 1.07 | 0.975 | 1.01 | 1.13 | 1.05
Oc1cc(Cl)c(Cl)cc1Cl | 0.97 | 0.934 | 0.945 | 0.936 | 0.913 | 0.986 | 0.992 | 1.02 | 0.929 | 0.922 | 0.983 | 0.978 | 0.938 | 0.97 | 1 | 0.843 | 0.971 | 1.12 | 0.962 | 0.927
Cc1cc(Cl)ccc1OCC(=O)O | 1.02 | 0.996 | 1.01 | 0.933 | 0.945 | 1.02 | 1 | 1.1 | 0.967 | 1.04 | 1.02 | 1.02 | 1 | 0.984 | 1.07 | 1.05 | 1.04 | 1.05 | 1.01 | 1.04
C[N+]1(C)CCCCC1.[Cl-] | 0.993 | 1.02 | 1.03 | 1.02 | 1.02 | 1.03 | 1.05 | 1.01 | 1.01 | 1.02 | 1.07 | 1.03 | 0.992 | 1.2 | 1.09 | 0.976 | 1.02 | 0.941 | 1 | 1.04
Clc1ccc(C(c2ccc(Cl)cc2)C(Cl)Cl)cc1 | 1.03 | 0.927 | 0.899 | 0.888 | 0.662 (active) | 0.933 | 0.984 | 1.06 | 1.03 | 0.873 | 1.01 | 1.02 | 0.984 | 1.01 | 1.07 | 0.956 | 0.994 | 0.951 | 1.02 | 0.918
CNC(=O)Oc1cccc(N=CN(C)C)c1.Cl | 1.18 | 1.03 | 1.03 | 1.02 | 1.12 | 1.02 | 0.993 | 1.06 | 1.02 | 1.04 | 1.04 | 1 | 1.05 | 1.04 | 1.07 | 1.02 | 1.04 | 1.02 | 1.03 | 1.02
CCOC(=O)Nc1cccc(OC(=O)Nc2ccccc2)c1 | 0.899 | 1.06 | 0.961 | 1 | 0.889 | 0.998 | 0.95 | 0.944 | 0.986 | 0.977 | 0.933 | 1.01 | 1.03 | 0.901 | 0.894 | 1.24 | 0.908 | 0.986 | 0.967 | 0.949
NC(=O)/N=C1/SCCN1Cc1ccc(Cl)nc1 | 0.782 | 1.01 | 0.999 | 0.979 | 1.04 | 0.978 | 1.01 | 1.03 | 1 | 1.01 | 0.965 | 0.999 | 0.997 | 1.02 | 0.984 | 0.995 | 0.975 | 1.03 | 0.992 | 0.984
